Data as given in PubChem BioAssay (NCI).
The panel holds about 83,000 compounds, 20% with a hit somewhere; the sample as a whole holds those more often.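 For each line, cells grew in 96-well plates with the test compound present at a single concentration for 48 hours.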 Activity calls are given as the source filed them. Rule for the calls: active = growth percent below 10; inactive = the rest.

tested on: HL-60(TB) leukemia; assay: NCI-60 one-dose screen, 48 h (100 = growth as untreated, 0 = no growth, -100 = all killed); details: 10 µM unless noted

Row | SMILES | growth
1 | C/C(=C/CCC(C)[C@@H]1CC[C@]2(C)C3=C(CC[C@@]12C)[C@@]1(C)CCC(=O)C(C)(C)[C@@H]1CC3)C(=O)O (stereo not given in full) | -58.8% (active)
2 | Cc1cc(NC(=O)COC(=O)c2sc3cc(F)ccc3c2Cl)no1 | 107% (inactive)
3 | CC(=O)c1ccc(N=C(C#N)C2=C(O)c3ccccc3C2=O)cc1 | 86.2% (inactive)
4 | CC(=O)c1c(C)nc(SCC(=O)Nc2ccc(Cl)cc2)n1-c1ccc(Cl)cc1 | 86.6% (inactive)
5 | CCn1c(-c2nonc2N)nc2c(C#CC(C)(C)O)ncc(OC[C@H]3CCCNC3)c21 | 41% (inactive)
6 | CC1(C)N=C(N)N=C(N)N1c1cccc(OCCOc2cccc([N+](=O)[O-])c2)c1 | 17.6% (inactive)
7 | CC1(C)CC(OCCCC[P+](c2ccccc2)(c2ccccc2)c2ccccc2)CC(C)(C)N1O | -37.4% (active)
8 | CCCc1cc(C(N)=S)ccn1 | 103% (inactive)
9 | OCCNc1nc(Nc2ccc(Cl)c(Cl)c2)nc2ccccc12 | 44.4% (inactive)
10 | CC(C)=C[C@@H]1c2c(c3ccccc3n(C)c2=O)O[C@H]2c3c(c4ccccc4n(C)c3=O)OC(C)(C)[C@@H]12 | 20.4% (inactive)
11 | CCCCC1=c2c([nH]c3ccc(OC)cc23)=NC2C=CC=NC12 (stereo not given) | 80.5% (inactive)
12 | COc1ccc(-c2cc(-c3ccc(N(C)C)cc3)nc(NC(=O)c3ccncc3)n2)cc1 | 113% (inactive)
13 | Cc1cccc2c(N)c3ccccc3nc12 | 9.2% (active)
14 | COc1cccc(Nc2ncnn3ccc(CN4CC[C@@H](N)[C@H](O)C4)c23)c1 | 73.8% (inactive)
15 | COc1ccc2cc(-c3nn(-c4ccc(C(=O)O)cc4)cc3CO)ccc2c1 | 50.3% (inactive)
16 | COc1cnc2c(c1)C(=O)c1c-2n(CCCN2CCNCC2)c(=O)c2cc([N+](=O)[O-])ccc12 | -49% (active)
17 | CCOC(=O)C1(C)CCCC1N (stereo not given) | 98.5% (inactive)
18 | CN(C)c1ccc(-n2nc3ccccc3n2)cc1 | 90.5% (inactive)
19 | COC(=O)c1cc2oc(/C=C3/SC(=S)N(N)C3=O)cc2n1Cc1ccccc1 | 53.7% (inactive)
20 | CCOC(=O)NC1=NCC(C)(C)S1 | 67.9% (inactive)

Row | SMILES | growth
21 | Nc1cc2c(cc1Br)[nH]c(=O)c1ccccc12 | 91% (inactive)
22 | C#CCSc1nnnn1-c1ccc(Br)c(C)c1 | 88.4% (inactive)
23 | c1ccc(-c2n(Cc3ccc4ccccc4n3)c3ccccc3[n+]2Cc2ccc3ccccc3n2)cc1 | -54% (active)
24 | Cc1nnc2c(Cc3ccccc3)nc3ccccc3n12 | 95.7% (inactive)
25 | COc1cc(CNC(=O)Cc2ccccc2)ccc1OCc1cn(-c2ccc(F)cc2)nn1 | 104% (inactive)
26 | COc1ccc(C(=O)c2sc3nc(C)cc(C)c3c2N)cc1OC | 97.3% (inactive)
27 | CC(=O)c1nn(-c2ccccc2)/c(=N/N=Cc2cn(-c3ccccc3)nc2-c2cc3ccccc3oc2=O)s1 | 102% (inactive)
28 | O=CNc1ccc2c(c1)Cc1cc([N+](=O)[O-])ccc1-2 | 17.7% (inactive)
29 | CCOC(=O)C1=C(Nc2ccc(Br)cc2)C(=O)N(CC)C1 | 104% (inactive)
30 | N=C(N)/N=C(\CCc1nc2ccccc2[nH]1)c1nc2ccccc2[nH]1 | 118% (inactive)
31 | CCCCN(C=S)CCCC | 104% (inactive)
32 | Nc1cc(Br)c(-c2nn3c(CCC(=O)c4nc5ccccc5[nH]4)nnc3s2)c(Br)c1 | 100% (inactive)
33 | FC(F)(F)c1cccc(Oc2ccc(Nc3ncnc4ccc(OCCCN5CCOCC5)cc34)cc2Cl)c1 | 32.8% (inactive)
34 | COC(=O)/C=C1/SC(=Nc2ccc(F)cc2)N(CCc2c[nH]c3ccc(O)cc23)C1=O | -8.07% (active)
35 | CSc1nc2ccc(C)cc2cc1/C=N/O | 91.6% (inactive)
36 | O=c1[nH]c(=S)[nH]c2nc[nH]c12 | 87% (inactive)
37 | CCOC(=O)C(O)C(O)C(=O)OCC (stereo not given) | 102% (inactive)
38 | CC(=O)O[C@H]1C(=O)[C@@]2(C)[C@H]([C@H](OC(=O)c3ccccc3)[C@]3(O)C[C@H](OC(=O)[C@H](OC(=O)CCC(=O)OC4CCC(S/N=C(N)/N=C(\N)N(C)C)CC4)[C@@H](NC(=O)c4ccccc4)c4ccccc4)C(C)=C1C3(C)C)[C@]1(OC(C)=O)CO[C@@H]1C[C@@H]2O (stereo not given in full) | 7.49% (active)
39 | C=C(C)[C@@H]1CC[C@]2(C(=O)O)CC[C@]3(C)[C@H](CC[C@@H]4[C@@]5(C)C[C@@H](CC#Cc6ccccc6C)C(=O)C(C)(C)[C@@H]5CC[C@]43C)[C@@H]12 | -14.7% (active)
40 | Cc1cc(N2CCN(C)CC2)nc(NCc2cc(Nc3ccnc4cc(Cl)ccc34)ccc2F)n1 | -53.5% (active)
